Compound activity from PubChem.
IL-2 act: activates IL-2 in a cell-based reporter assay; IL-2 activation reporter assay, cell-based qHTS; stimulated with anti-CD3/CD4/CD28 beads; in transgenic mouse T cells; activation, % (series mostly up to about 46 µM); hit rate 0.065% among 360,000; AID 652025; in the data active = activation above about 50%; inconclusive = mostly about 30% to 49%; note: 0% is about no effect
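Unstimulated transgenic mouse T cells, 750 per well, received compound and, after 60 minutes, anti-CD3/anti-CD4 bead plus anti-CD28 stimulation. EGFP and DsRed were quantified after 18 hours.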
ClpP mod: qHTS Assay for Activators of ClpP | purified B. subtilis ClpP, FRET peptide cleavage, 20 min | Potency, µM (top dose mostly 57.5 µM), inactives show at the highest dose activity change, negative = active | hit rate 1.9% among 340,000 | AID 651965, 2013; active = well fitted falling curve with a large enough effect; inconclusive = small, poorly fitted or top-dose-only effect; inactive = no such curve, though single readings can be large or run the other way; note: potency is the fitted concentration of half-maximal effect; the source files actives as falling curves though it sought activators and does not explain the sign; nearly all actives have a fitted effect of over 65% in size
Target sequence (P80244 whole entry, looked up): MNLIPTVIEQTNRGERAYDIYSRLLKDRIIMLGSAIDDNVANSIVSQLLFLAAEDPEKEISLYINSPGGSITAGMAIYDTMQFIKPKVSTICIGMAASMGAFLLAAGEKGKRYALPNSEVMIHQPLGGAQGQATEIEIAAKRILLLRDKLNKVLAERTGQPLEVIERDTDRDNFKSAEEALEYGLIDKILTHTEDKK
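Buffer: 100 mM Tris/HCl pH8, 100 mM KCl, 0.05% low protease BSA, 2.5% glycerol, 0.01% Tween-20. ClpP 10 microg/mL final; 20 min RT; delta FRET normalized to ADEP and DMSO controls.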
Pin1 inh: inhibitors of human Pin1 | Q13526 | Pin1 FP peptide displacement, HiFluor488, 10 min | Potency, µM (doses to about 115 µM), for the others: at the top dose activity, negative = inhibition, usual class: inhibitors | hit rate 0.009% among 390,000; active = well fitted inhibition curve with a large enough effect in the polarisation, with a control signal flat, not every such curve was filed as active; inconclusive = small, poorly fitted or top-dose-only effect, or effect the other way, or a change in a side signal; inactive = no such curve, though single readings can be large or run the other way; the % refers to the polarisation; note: potency is the fitted concentration of half-maximal effect; % is set by controls: 0 for no effect and ±100 for the full control effect
Target sequence (Q13526 whole entry, looked up): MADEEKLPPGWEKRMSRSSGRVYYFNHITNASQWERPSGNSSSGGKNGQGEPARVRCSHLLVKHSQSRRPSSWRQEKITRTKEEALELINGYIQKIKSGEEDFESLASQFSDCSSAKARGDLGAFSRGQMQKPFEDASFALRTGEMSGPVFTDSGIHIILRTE
PKM2 activator: activators of human pyruvate kinase M2 | hit rate 0.34% among 260,000 | purified PKM2, Kinase-Glo ATP luminescence, activation; response scale: 0% is enzyme alone, no compound | P14618 | Potency, µM (top dose mostly 57.5 µM), without a hit: at the highest dose activation, hits mostly activators; note: potency is the fitted concentration of half-maximal effect; % is set by controls: 0 for no effect and ±100 for the full control effect; nearly all actives have a fitted effect of over 55% in size
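hPK-M2, >95% pure; 0.1 mM ADP / 0.5 mM PEP final; imidazole pH7.2 buffer w/ 7 mM MgCl2, 50 mM KCl; 1 h RT; Kinase-Glo lum. Intermediate enzyme activity for dual inhibitor/activator qHTS.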
Integrin act MD: integrin-mediated muscular dystrophy alleviation activation. AID 624291. alpha7betagal myoblasts, beta-gal FDG fluorescence, 48 h. Potency, µM (highest dose often 38.3 µM), inactives show at the highest dose activation, actives largely listed as activators. hit rate 0.064% among 350,000;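 note: potency is the fitted concentration of half-maximal effect; 100% = response of the positive control SU9516; nearly all actives have a fitted effect of over 60% in size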
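Alpha7betagal+/- myoblasts (passage 13) were plated 16-24 hr, then exposed to compounds (1:260 dilution of DMSO stock) for 48 hours at 37C. After MPER lysis, β-galactosidase reporter activity was read as FDG fluorescence (ex 480/em 540) after 30 minutes.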
USP2a block: USP2a (human) protease inhibition; O75604; hit rate 0.01% among 330,000; Potency, µM (top dose mostly 38.3 µM), without a hit: at the highest dose activity change, negative = inhibition, actives largely listed as inhibitors; AID 463254; USP2 core, Ub-CHOP2 coupled fluorogenic reporter, 485/531;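 note: potency is the fitted concentration of half-maximal effect; plate controls were DMSO wells for no effect and full inhibition by NEM control for full effect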
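Cell-free coupled assay: 10nM USP2 core preincubated 30min RT with compound in Tris-HCl pH 8.0/CaCl2/CHAPS buffer, then 25nM Ub-CHOP2 and 25nM reporter substrate; fluorescence (Ex 485/Em 531) read after 60min RT, normalized to NEM inhibition, concentration-response curves fitted.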
HeLa viability: reduces HeLa cell viability in PKM2 activator counter-screen; HeLa viability, CellTiter-Glo ATP luminescence, 24 h; AID 1898; 230 tested, under 10 active; activity change, negative = cytotoxicity, % at 57.5 µM; shares compounds with PKM2 activator; note: % of control where 0% means no effect
* hit, by the source's call; ? = inconclusive; nt = not tested or not shown. Rows were chosen to be rich in hits. Some 1.9% of all compounds tested hit in one or more screens of this group. Unless noted, calls come from the whole dose curve; as a rule, active = well fitted curve in the direction sought with a large enough effect; inconclusive = small, poorly fitted or top-dose-only effect, or another doubt; inactive = no such curve, though single readings can be large; an effect the other way counts as inactive or inconclusive.

SMILES	IL-2 act	ClpP mod	Pin1 inh	PKM2 activator	Integrin act MD	USP2a block	HeLa viability
O=S(=O)(c1cccc(F)c1)N1CCN(S(=O)(=O)c2ccc3c(c2)OCCO3)CC1	nt	nt	-12%	nt	nt	nt	11
OCC1OC(n2cnc3c(SCc4ccccc4)ncnc32)C(O)C1O (stereo unspecified)	-1	-4%	-8%	nt	14%	nt	nt
O=c1c2ccccc2sn1-c1ccc(S(=O)(=O)N2CCCC2)cc1	-2	-3%	-3%	1.4µM*	-48%	1%	0
O=S(=O)(c1ccc2c(c1)OCCO2)N1CCN(S(=O)(=O)c2cccc[n+]2[O-])CC1	nt	nt	2%	nt	nt	nt	6
CN(C)c1ccc(/C=C/c2ccnc3ccccc23)cc1	nt	1%	nt	nt	nt	nt	nt
COc1ccc(CNc2ncnc3c2c(-c2ccccc2)cn3-c2ccc(C)c(Cl)c2)cc1	nt	?	0%	nt	nt	nt	nt
O=S(=O)(NC1CCC(NS(=O)(=O)c2c(F)cccc2F)CC1)c1ccc2c(c1)OCCO2 (stereo unspecified)	0	nt	3%	nt	nt	4%	-12
Cc1ccc(-c2nc3ccccn3c2Nc2ccccc2)o1	-6	1%	1%	2.2µM*	9%	3%	-5
COc1ccc(C(=O)/C=C/C(=O)N(CC(=O)NC2CCCCC2)Cc2ccccc2)c(O)c1	0	nt	11%	3.5µM*	35%	-8%	?
O=C1CCc2cc(S(=O)(=O)Nc3ccc4ncccc4c3)ccc2N1	nt	nt	7%	nt	nt	nt	nt
CCNS(=O)(=O)c1ccc(NC(=O)c2ccc(Cn3cc(Br)cn3)o2)cc1	2	0%	-1%	5µM*	-7%	1%	0
Cn1c(NN)nc2sc3c(c2c1=O)CC(C)(C)OC3	1	0%	-4%	3%	-19%	2%	nt
c1coc(-c2ccc3ncnc(NCc4cccs4)c3c2)c1	nt	nt	nt	nt	nt	-2%	nt
CCCCCCCCCC[n+]1ccc(/C=C/c2c(C)[nH]c3ccccc23)cc1	nt	0%	nt	nt	nt	nt	nt
Cc1cc2c(s1)c1cnn(Cc3ccc(C)c(F)c3F)c(=O)c1n2C	nt	nt	-5%	nt	nt	nt	-10
CCN(CC(=O)NCc1cccs1)C(=O)/C=C/c1ccc(F)cc1	-1	1%	nt	nt	4%	nt	nt
CCn1c2cc(C)sc2c2cnn(Cc3ccccc3F)c(=O)c21	nt	nt	1%	nt	nt	nt	-22
O=C(Cn1cc(CNC(=O)c2ccccc2)nn1)Nc1cc(C(F)(F)F)ccc1Cl	nt	nt	-2%	nt	nt	nt	nt
COc1ccc(CNc2ncnc3c2[nH]c2ccccc23)cc1	-6	nt	0%	14%	0%	-2%	nt
COc1ccc(CNC(=O)c2[nH]c(C)c(C(C)=O)c2C)cc1	0	nt	3%	nt	7%	-2%	nt
Cc1cnc2c(C)cccc2c1/C=C/c1ccc(N(C)C)cc1	nt	1%	nt	nt	nt	nt	nt
CCCN1C(=O)/C(=C/c2ccc(C)o2)SC1=Nc1ccc(OC)cc1	0	-3%	2%	1%	-7%	-6%	nt
COc1ccc(CCn2c(=S)[nH]c(=O)c3cccnc32)cc1OC	nt	-2%	nt	nt	nt	nt	nt
COc1ccc(S(=O)(=O)NCC2CCCN(C(=O)c3ccccc3)C2)cc1 (stereo unspecified)	0	0%	-5%	2.5µM*	9%	0%	3
CC(NC(=O)C1CCN(S(=O)(=O)N2CCCCCC2)CC1)c1ccccc1 (stereo unspecified)	5	0%	-2%	-1%	4%	0%	nt
SMILES	IL-2 act	ClpP mod	Pin1 inh	PKM2 activator	Integrin act MD	USP2a block	HeLa viability
O=C(COC(=O)c1ccc2ncsc2c1)NC(=O)C1CCCCC1	nt	-2%	0%	nt	nt	nt	nt
Oc1cc2cc(-c3csc(-c4ccc(F)cc4)n3)ccc2[nH]1	nt	-5%	nt	nt	nt	nt	nt
O=S(=O)(NCCCCNS(=O)(=O)c1c(F)cccc1F)c1ccc2c(c1)OCCO2	-1	nt	-7%	nt	nt	-1%	4
CCCN1CCC(=O)N(C(CSc2ccc(OC)cc2)c2ccccc2)CC1 (stereo unspecified)	nt	nt	-4%	nt	nt	nt	nt
CCC(C(=O)NCc1ccco1)N(C(=O)CNS(=O)(=O)c1ccc(C)cc1)c1ccccc1F (stereo unspecified)	-4	nt	-2%	nt	-4%	1%	nt
COc1cc2ccccc2cc1C(=O)OCC(=O)N1CCOCC1	1	?	-13%	13%	3%	-3%	nt
Cc1cc2c(s1)c1cnn(Cc3ccc(Cl)cc3)c(=O)c1n2C	nt	nt	42%	nt	nt	nt	-17
COc1ccc(S(=O)(=O)Nc2nc3c(s2)CCCC3)cc1	-1	nt	-1%	5µM*	0%	1%	-27
Cn1c2cc([N+](=O)[O-])sc2c2cnn(Cc3ccccc3F)c(=O)c21	nt	nt	nt	nt	nt	-2%	15
COc1ccc2nc3c(cc2c1)Cc1ccccc1-3	nt	nt	nt	-76%	nt	nt	nt
COc1ccc(C2=Nn3c(nnc3-c3ccc(OC)c(OC)c3)SC2)c(OC)c1	nt	nt	5%	nt	nt	nt	nt
Cc1cccc(N(C)S(=O)(=O)c2ccc3[nH]cc(C(=O)N4CCOCC4)c(=O)c3c2)c1	1	?	3%	-1%	20%	2%	nt
Cn1c2ccsc2c2cnn(Cc3ccccc3F)c(=O)c21	nt	nt	-7%	nt	nt	nt	15
C=C1NN(CC2CC2)C(=O)N1c1ccc(OCc2ccccc2)cc1	nt	-1%	nt	nt	nt	nt	nt
C[C@@H]1CN(S(=O)(=O)c2c(F)cccc2F)CCN1S(=O)(=O)c1ccc2c(c1)OCCO2	-5	nt	12%	nt	nt	2%	?
